# Compound activity deposited in PubChem by several laboratories.
# PfGluPho inh: PfG6PD enzyme inhibitors, primary screen, biochemical, fluorescence intensity, uHTS; PfGluPho enzyme, NADPH resazurin-diaphorase fluorescence; inhibition, % at 20 µM; 350,000 compounds, 0.78% hits;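 active = inhibition reaching at least a set limit at 20 µM in the primary screen, cut at about 59% in these data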;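 note: 0% = DMSO wells with substrate and 100% = DMSO wells lacking glucose-6-phosphate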
# Neddyl block: inhibitors of cullin neddylation, primary screen, biochemical, TR-FRET, uHTS, NAE and Ubc12; calls only at 25 µM; NEDD8-conjugating enzyme Ubc12 (Homo sapiens) + NEDD8-activating enzyme E1 regulatory …; 360,000 compounds, 0.58% hits; AID 651699, 2012; in the data active = inhibition above about 36%
# Target sequence (P61081 whole entry, looked up): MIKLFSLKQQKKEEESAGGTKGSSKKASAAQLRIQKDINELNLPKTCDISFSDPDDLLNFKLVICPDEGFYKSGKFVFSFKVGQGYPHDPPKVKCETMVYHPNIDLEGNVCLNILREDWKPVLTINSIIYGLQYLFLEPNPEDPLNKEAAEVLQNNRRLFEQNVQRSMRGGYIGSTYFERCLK
# Target sequence (Q13564 whole entry, looked up): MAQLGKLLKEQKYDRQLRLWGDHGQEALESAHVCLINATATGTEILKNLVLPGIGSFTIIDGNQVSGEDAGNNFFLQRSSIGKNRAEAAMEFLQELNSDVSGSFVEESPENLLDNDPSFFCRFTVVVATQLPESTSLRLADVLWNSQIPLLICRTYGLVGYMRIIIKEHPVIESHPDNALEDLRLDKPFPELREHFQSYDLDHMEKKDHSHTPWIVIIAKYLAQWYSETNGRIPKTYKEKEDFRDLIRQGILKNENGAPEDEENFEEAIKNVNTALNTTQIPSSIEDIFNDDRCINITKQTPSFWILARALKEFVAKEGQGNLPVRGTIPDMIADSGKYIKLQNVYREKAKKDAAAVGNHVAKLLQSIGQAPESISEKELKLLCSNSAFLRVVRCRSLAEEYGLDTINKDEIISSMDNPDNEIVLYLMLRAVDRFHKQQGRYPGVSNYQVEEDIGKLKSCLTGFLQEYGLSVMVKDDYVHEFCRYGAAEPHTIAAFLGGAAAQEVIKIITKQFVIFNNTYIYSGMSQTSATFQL
# proKLK7 act: proKLK7 zymogen activators, primary screen, biochemical, fluorescence intensity | Kallikrein-7 (Homo sapiens), P49862 | purified proKLK7, EDANS-DABCYL substrate fluorescence; 100% is mature enzyme control, 0% vehicle | activation, % at 7 µM | 370,000 compounds, 0.9% hits | AID 652039, 2013;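 active = activation above the mean of all tested compounds plus 3 SD, computed per campaign excluding outliers beyond control limits, cut at about 13% in these data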
# FAS TE block: FAS thioesterase domain inhibitors, primary screen, biochemical, fluorescence intensity, uHTS. Fatty acid synthase (Homo sapiens), P49327. 360,000 compounds, 0.67% hits. AID 602261, 2012. recombinant FAS-TE, OMFH fluorogenic substrate, fluorescence endpoint. inhibition, % at 15 µM;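 active = compounds whose normalised, plate-corrected inhibition of enzyme fluorescence in the single-dose primary screen is 50% or more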;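 note: 0% = DMSO with enzyme and 100% = substrate without enzyme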
# Neddyl conf: blockade of NEDD8 conjugation to cullin – biochemical, TR-FRET, single concentration, confirmation; shares compounds with Neddyl block; 1,800 compounds, 13% hits; calls only at 25 µM; AID 652217, 2013; TR-FRET cullin neddylation biochemical assay; in the data active = inhibition above about 40%;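 note: neddylation substrate is the cullin 1 ring ligase complex with SKP2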
# An asterisk follows results filed as active; i = inactive; · = no result given; + = active, no number. Compounds with a hit are over-represented: about 2.7% of the library has one in this group of screens.
SMILES,PfGluPho inh,Neddyl block,proKLK7 act,FAS TE block,Neddyl conf
COc1cc2ccccc2cc1C(=O)N/N=C/c1cccnc1,-6,i,-1,-5,·
Cc1c(NC(=O)C2CCCN(S(=O)(=O)c3ccccc3[N+](=O)[O-])C2)c(=O)n(-c2ccccc2)n1C (stereo unspecified),·,·,0,·,·
CCOC(=O)c1c(C)[nH]c(C(=O)Nc2cc(OCC)c(N3CCOCC3)cc2OCC)c1C,18,+,0,-3,i
O=C(Nc1ccc([N+](=O)[O-])cc1)c1cccc([N+](=O)[O-])c1,10,i,1,9,·
Cc1cc2n(n1)C(c1ccc(O)cc1)Nc1ccccc1-2 (stereo unspecified),-10,+,-1,-3,i
CC(=O)Nc1cccc2c1C(=O)NC2=O,-9,+,-25,-4,+
COc1cc(NC(=O)Cc2ccccc2)ccc1NC(=O)c1ccccc1,13,+,1,0,i
COc1ccccc1CNC(=O)CCCc1cn(C)c2ccccc12,-13,i,1,3,·
CC1CCN(c2ccccc2NC(=O)c2cc3ccccc3o2)CC1,1,+,0,29,i
O=C(COCc1ccccc1)N1CC[C@H]2[C@H](CCCN2Cc2cc(F)cc(F)c2)C1,·,·,0,·,·
C/C=C(\C)C(=O)O[C@@H]([C@H](O)c1cc2ccc(=O)oc2cc1OC)C(C)(C)O,-1,·,-3,-12,·
Cc1ccc(-n2c3nc(=O)n(C)c(=O)c-3cc3ccccc32)cc1,-8,+,10,-4,i
O=C(NNC(=O)C12CC3CC(CC(C3)C1)C2)c1cccc([N+](=O)[O-])c1,11,i,0,22,·
O=C(/C=C/c1cccs1)N1CCC2(CC1)Oc1ccc(F)cc1C(=O)C21CC(c2ccccc2)=NO1 (stereo unspecified),-13,i,0,25,·
CCOc1ccc2[nH]c3ncccc3c(=O)c2c1,2,+,7,-3,+
COc1ccc(Cl)cc1NC(=O)Cn1nnc(C(=O)NCc2ccc3c(c2)OCO3)c1N,3,+,1,-1,i
CN(C)c1ccc(/C=N/NC(=O)C2CC2c2ccccc2)cc1 (stereo unspecified),16,+,-4,8,+
O=C(Nc1ccc(OC(F)(F)F)cc1)Nc1c(-c2ccc(F)cc2)nc2ncccn12,·,·,-3,·,·
CCc1ccc2nc(N3CCN(C)CC3)c(C#N)cc2c1,11,+,3,-2,i
O=C(NCCCc1ccccc1)c1ccccc1,5,i,0,-9,·
CCOC(=O)C1CCCN(C(=O)c2cccc(C(F)(F)F)c2)CC1 (stereo unspecified),·,i,0,-6,·
CC(SC(=S)N(C)Cc1cccs1)C(=O)O (stereo unspecified),-18,i,0,-5,·
CN(C)CCN(Cc1cc2cc3c(cc2[nH]c1=O)OCO3)C(=S)NCc1ccco1,4,+,2,-1,i
COc1cc2nc3c4ccccc4n(CC#N)c3nc2cc1OC,·,·,1,·,·
O=C(N/N=C/c1c(O)n(-c2ccccc2Cl)c(=O)c2ccccc12)C1COc2ccccc2O1 (stereo unspecified),-38,+,·,8,i
SMILES,PfGluPho inh,Neddyl block,proKLK7 act,FAS TE block,Neddyl conf
Cc1c(OC(C)C(=O)NCCN2CCOCC2)ccc2c3c(c(=O)oc12)CCCC3 (stereo unspecified),16,+,-4,-6,·
CCOc1ccc(NC(=O)COC(=O)c2ccc3ncsc3c2)cc1OCC,8,+,0,-9,i
COc1ccc(-c2ccc(C(=O)NCc3ccc(C(F)(F)F)cc3)c3occc23)c(C)c1,·,+,-1,22,i
COc1ccc(Cl)c2sc(NC(=O)C3=COCCO3)nc12,28,+,1,-3,i
CC(C)(C)C(c1nc2ccccc2[nH]1)n1c(-c2cccc(S(C)(=O)=O)c2)nc2ccccc21 (stereo unspecified),·,·,-1,·,·
O=C(NCc1cccs1)c1cccn2c(=O)c3sccc3nc12,-7,+,2,18,i
COc1cc2c3nnc(-c4ccc(F)cc4)c-3cn(Cc3ccc(C)cc3)c2cc1OC,9,+,-31,-73,·
COc1ccc2oc(C(=O)NNC(=O)c3ccc(F)cc3)c(C)c2c1,1,+,2,-2,·
CCOC(=O)Cc1cc(=O)n2[nH]c(C)c(-c3ccc(OC)cc3)c2n1,-12,+,-2,-5,·
CC1CN(c2nc3ccccc3nc2SCC(=O)N2CCN(S(=O)(=O)c3ccccc3)CC2)CC(C)O1 (stereo unspecified),·,·,-3,·,·
NC(=O)CSc1nnc2ccc(-c3ccc(F)cc3)nn12,-11,+,5,-2,i
CCOC(=O)Cn1nc(-c2ccc(C)cc2)c2ccccc2c1=O,7,i,0,5,·
O=C(OC12CCCN(C1)/C(=C/c1cccc(Cl)c1)C2)c1ccc(Cl)cc1 (stereo unspecified),·,·,1,·,·
CC[C@H](CCCc1ccc(OC)cc1)CCC(=O)N1CCOCC1,·,·,0,·,·
Cc1cc(=O)oc2cc(NC(=O)CN3C(=O)NC(C)(c4ccccc4)C3=O)ccc12 (stereo unspecified),3,+,5,4,+
CCOC(=O)c1[nH]c2ccc(F)cc2c1NC(=O)CN1CCN(C/C=C/c2ccccc2)CC1,21,+,0,16,i
Cc1cccc(Nc2n[nH]c(=S)s2)c1C,55,i,0,-9,·
CCC(O)(c1ccc(NC(=O)OC(C)(C)C)cc1)c1cc(OC)cc(OC)c1 (stereo unspecified),·,·,0,·,·
Cc1cc(/C=C(\C#N)C(=O)OCC(=O)NC(=O)NC(C)(C)C)c(C)n1CCC(C)C,8,+,0,-10,i
Nc1ccn([C@@H]2O[C@H](CNCc3cc(Cl)ccc3OCc3ccc(Cl)cc3)[C@@H](O)[C@H]2O)c(=O)n1,36,i,-1,0,·
C[C@H]1CN([C@@H](C)CO)C(=O)CCCn2cc(nn2)CO[C@@H]1CN(C)C(=O)Nc1ccc(F)cc1,-13,i,0,-9,·
O=C1NC(Cc2ccc(O)cc2)c2nc3cc(F)ccc3c(=O)n2-c2cc3ccccc3cc21 (stereo unspecified),-4,i,0,14,·
Cc1cc(C)n2cc(CSc3ccc(Br)cc3)nc2n1,18,i,-1,5,·
CCCCN=C(N)NC(=O)OCc1ccccc1,·,·,0,·,·
COc1ccccc1-c1ccc2nnc(SC)n2n1,10,+,3,-4,i
OC1CCN(c2c3c(nc4cc(-c5ccc(Cl)cc5)nn24)CCC3)CC1,40,+,0,16,i
